# Compound activity from PubChem.
# Hits are enriched below; roughly 2.6% of the tested compounds scored in any of these assays.
# TAG inh: reduces triacylglycerol accumulation in H9c2 cells; AID 651582; Nile Red lipid (TAG) fluorescence; cells loaded with 200 µM oleic acid; actives 0.66% (n = 230,000); inhibition, % at 12.5 µM;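 active = pattern-corrected inhibition of lipid staining of at least 50% with the nuclear-stain viability signal not falling by more than 50%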;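 note: 0% = DMSO wells and 100% = triacsin C control wells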
# 697 NFkB inh: inhibitors of the PMA/ionomycin-induced NF-kB reporter in 697 B cells | AID 435022 | 697 B-cell NF-kB luciferase reporter, 16 h | actives 0.33% (n = 330,000) | inhibition, % at 4 µM; in the data active = inhibition above about 35%
# Gli-Sufu antag: antagonists of Gli-Sufu signaling; actives 0.74% (n = 340,000); AID 588413; Sufu-KO-LIGHT fibroblasts, Gli luciferase reporter luminescence; inhibition, % at 5 µM;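 active = inhibition above about 55%, limit read from the data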;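 note: 0% = DMSO-treated cells and 100% = wells with medium but no cells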
# Jurkat NFkB inh: lowers PMA/ionomycin-induced NF-kB signal in Jurkat cells; actives 0.53% (n = 330,000); inhibition, % at 4 µM; PMA/ionomycin-induced NF-kB luciferase reporter, luminescence; in the data active = inhibition above about 50%
# H9c2 protect: myocardial damage modulation in H9c2 cells; actives 0.63% (n = 360,000); protection from H2O2 cell death, % at 20 µM; H9c2 cardiomyocytes, H2O2 injury protection, ATPLite, 2 h; AID 588492;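 active = compounds giving at least 50% protection of heart cells from peroxide-induced death in the single-dose screen, raw or plate-pattern-corrected value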;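 note: 0% = DMSO wells with peroxide and 100% = DMSO wells without peroxide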
# NR2F2 inh: inhibitors of human COUP-TFII (NR2F2); P24468; HEK293T NGFI-A luciferase reporter, luminescence; inhibition, % at 8.6 µM; actives 0.7% (n = 370,000); AID 686940;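 active = inhibition above a per-plate cutoff, mean inhibition of test wells between control levels plus 3 SD, cut at about 38% in these data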;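 note: cells cotransfected with COUP-TFII expression vector driving the NGFI-A reporter; 0% = median of COUP-TF2 test wells and 100% = reporter-only cells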
# Target sequence (P24468 whole entry, looked up): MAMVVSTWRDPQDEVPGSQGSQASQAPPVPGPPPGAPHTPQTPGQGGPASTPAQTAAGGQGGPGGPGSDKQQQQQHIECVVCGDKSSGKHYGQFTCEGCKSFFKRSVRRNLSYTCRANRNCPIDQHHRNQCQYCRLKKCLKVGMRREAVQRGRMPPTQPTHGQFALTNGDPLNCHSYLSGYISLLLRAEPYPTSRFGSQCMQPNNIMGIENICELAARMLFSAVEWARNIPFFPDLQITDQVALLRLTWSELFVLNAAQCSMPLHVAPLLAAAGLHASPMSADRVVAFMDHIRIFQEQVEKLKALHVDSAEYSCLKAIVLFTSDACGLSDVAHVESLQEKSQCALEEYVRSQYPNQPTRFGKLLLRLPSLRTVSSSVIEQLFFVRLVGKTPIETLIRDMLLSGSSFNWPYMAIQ
# H9c2 TAG conf: confirmation of triacylglycerol accumulation inhibitors | shares compounds with TAG inh | H9c2 lipid accumulation, Nile Red fluorescence; cells loaded with 200 µM oleic acid | inhibition, % at 12.5 µM | actives 71% (n = 990);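 active = mean inhibition across replicates of 40% or more; inactive = mean inhibition below 40%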;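 note: plate controls were DMSO only wells for no effect and Triacsin C treated wells for full effect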
# The depositor's hits bear a star; . = no result given.
SMILES,TAG inh,697 NFkB inh,Gli-Sufu antag,Jurkat NFkB inh,H9c2 protect,NR2F2 inh,H9c2 TAG conf
COc1cc2cc(-c3ccc(OC)c(OC)c3C)nc(N)c2cc1OC,43,-13,46,47,-6,-67,.
CC(=O)Nc1nc2ncccn2c1-c1ccc(C)cc1,.,.,.,.,.,-25,.
O=C(c1ccoc1)N1CCN(c2cc(-c3cccnc3)nc3cc(-c4cccc(Cl)c4)nn23)CC1,52*,.,.,.,17,-2,41*
Cc1cc(N2CCOCC2)n2nc(C)c(-c3ccccc3)c2n1,60*,-1,-10,-23,-1,17,46*
Cc1ccc(-c2nnc(N3CCN(c4ccccn4)CC3)c3ccccc23)cc1,-8,5,18,12,-14,-35,.
CCOC(=O)[C@]12CCCCC/C=C\1N(Cc1ccc(OC)cc1)C(=O)[C@H]2CC(=O)NCc1cccs1,.,.,.,.,.,7,.
COc1ccc(C(=O)Nc2sc3c(c2C(=O)NCc2ccco2)CCCC3)cc1OC,66*,25,18,-15,41,-3,52*
CC1(C(=O)NCc2ccco2)Cc2c(-c3cccc(C(F)(F)F)c3)ccnc2O1 (stereo not drawn),54*,.,.,.,3,5,46*
Cc1nc2cc(NC(=O)N3CCN(c4ccccn4)CC3)ccc2o1,.,11,-15,-9,0,12,.
N#C/C(=C\c1ccc(Cl)c([N+](=O)[O-])c1)c1ccccn1,15,2,-26,0,20,-2,.
O=C(C1CCN(c2ncnc3c2sc2cccc(F)c23)CC1)N1CCN(Cc2ccccc2)CC1,.,.,.,.,.,7,.
c1ccc(OCCNc2nc(NCC3CC3)nc3cc(-c4ccccc4)sc23)cc1,57*,.,.,.,-28,6,41*
COc1ccc2nc3cc([N+](=O)[O-])ccc3c(NNc3ccc([N+](=O)[O-])cc3)c2c1,50*,.,10,.,-2,-1,44*
Cc1ccc(NC(=O)c2nc[nH]c2C(=O)NCCCCCCNC(=O)c2[nH]cnc2C(=O)Nc2ccc(C)cc2)cc1,109*,6,-2,9,81*,-10,95*
Cc1cc(S(=O)(=O)N2CCCCC2CCNC(=O)C(=O)NC2CC2)ccc1F (stereo not drawn),12,13,0,9,2,10,.
C=CCN1C(=O)[C@@H](CC(=O)NCc2ccc(C)o2)[C@]2(C(=O)OCC)CCCCC/C=C/12,.,.,.,.,.,2,.
COc1cccc(CNC(C)(C)CO)c1OCc1ccc(Cl)cc1,13,-1,9,7,-6,3,.
CC(C)(C)OC(=O)NCCCCCNC(=O)c1[nH]cnc1C(=O)Nc1ccccc1,.,-17,5,3,35,-1,.
Fc1ccc(-c2cn3ccccc3n2)cc1,-12,-164,-88,-110,-12,-34,.
CCN(C[C@H]1N[C@@](CC)(C(=O)OC)[C@H]2C(=O)N(Cc3ccccc3)C(=O)[C@@H]12)S(=O)(=O)c1ccc(C(C)(C)C)cc1,65*,10,-4,15,-4,-3,60*
COc1ccc(-c2cc(C(=O)Nc3ccc(O)cc3)c3ccccc3n2)cc1OC,28,-3,-17,-29,2,-10,.
c1ccc(Nc2nc(N3CCNCC3)nc(N3CCOCC3)n2)cc1,88*,15,-1,-22,1,-8,35
C/C(=N\NC(=O)CSc1nnc(-c2ccccc2)n1-c1ccc(C)cc1)c1ccc(-c2ccccc2)cc1,.,.,.,.,.,-17,.
CCOc1ccccc1CN1CCC(CO)(CCOc2ccccc2)CC1,13,6,17,17,3,-1,.
Cc1ccc(Cl)cc1NC(=S)N/N=C/c1cccc2ccccc12,69*,-22,3,50,-7,-11,85*
SMILES,TAG inh,697 NFkB inh,Gli-Sufu antag,Jurkat NFkB inh,H9c2 protect,NR2F2 inh,H9c2 TAG conf
CC(C)c1ccc(NC(=O)Nc2nc(C(N)C3CCCCC3)cs2)cc1 (stereo not drawn),130*,.,.,.,-28,-11,133*
c1ccc(N(c2ccccc2)c2nc(N3CCCC3)nc(-n3ccnc3)n2)cc1,60*,15,11,11,-22,-9,43*
COCCNc1nc(NCc2ccc(NC(C)=O)cc2)c2sc(-c3ccccc3)cc2n1,53*,.,.,.,-28,-40,123*
CN(C)c1ccc(NC(=O)Nc2nc(C(N)C3CCCCC3)cs2)cc1 (stereo not drawn),74*,.,.,.,6,-11,56*
C=CCOC(=O)N[C@H](c1ccc(-c2ccccc2)cc1)[C@H](C)/C=C/CC(=O)OC,.,.,.,.,.,15,.
COc1ccc(CNC(=O)Nc2ccc3c(c2)c(=O)n(C)n3Cc2cccc(C(F)(F)F)c2)cc1,-38,.,.,.,-7,21,.
CN[C@H]1C[C@H]2c3[nH]c4cccc(-c5ccc6c(c5)OCO6)c4c3CCN2C[C@H]1[C@H](C)O,.,.,.,.,.,-9,.
CCCc1c(C(=O)OCC)[nH]c2c1C(=O)CCC2,.,-17,-1,-9,4,5,.
CCOC(=O)c1c(CN2CCNCC2)nc2ccc(Cl)cc2c1-c1ccccc1,70*,.,16,.,-19,-5,78*
Cc1cc2ccccn2c1C(=O)c1ccc(Cl)c([N+](=O)[O-])c1,8,-2,4,3,-13,-4,.
CCOC(=O)C1CCN(C(=O)C2(NC(=O)Nc3ccccc3Cl)CCCCC2)CC1,70*,-10,5,15,-3,13,38
Cc1ccc(-n2nc(C(=O)NCc3ccc(C)o3)c3c4ccccc4n(C)c3c2=O)cc1,53*,11,15,3,-1,1,21
CCCC(=O)OC12CCCN(C1)/C(=C/c1ccc(Cl)cc1)C2 (stereo not drawn),.,.,.,.,.,17,.
COC(=O)C[C@@H]1CC[C@@H]2[C@H](COc3ccc(NC(=O)c4ccc(F)c(F)c4)cc3C(=O)N2C)O1,.,.,.,.,.,4,.
NC(=O)c1cccc(-c2ccnc3c2CC(C(=O)NCc2ccccc2)O3)c1 (stereo not drawn),50*,.,.,.,13,-60,54*
CCCCCCCCN1C(=O)[C@@H](CC(=O)NCCCN2CCCC2=O)C[C@@]2(C(=O)OC)C1=C[C@H](C(C)(C)C)O[C@@H]2C,.,.,.,.,.,9,.
CC/C=C\[C@H](O)[C@H](O)C1=C(C)C(=O)[C@]2(O1)C(=O)N[C@@](OC)(C(=O)c1ccccc1)[C@@H]2O,.,.,.,.,.,-27,.
COc1ccc(-c2oc(=O)c3cc(OC)c(OC)cc3c2/C=C/c2ccc([N+](=O)[O-])cc2)cc1,54*,16,9,4,32,-22,31
C#CCN(C[C@H]1[C@H](OC(=O)NCCCCCC)[C@H](OC(=O)NCCCCCC)C[C@@H](C(=O)OC)[C@H]1C(=O)OC)S(=O)(=O)c1ccc(C)cc1,80*,.,.,.,-12,-6,88*
